PubChem BioAssay AID1814 (Broad Institute, 2009)
About 22,000 (7.3%) of roughly 300,000 compounds were called active. About 2% were inconclusive and are not listed. Only a selection was taken, and actives are over-represented in it overall. Unmarked numbers belong to inactive results. Rule as the data show it: active = activity score below about -60%; inconclusive = mostly about -28% to -61%; inactive = positive scores.

Assay: Activators working through SNCA 5'UTR binding (MLPCN) (AID 1814)
Details: alpha-synuclein 5'UTR reporter, activators screen; active compounds read low; tested at 7.5 µM

| Structure (SMILES) | activity score |
| --- | --- |
| NC(=S)N/N=C/c1coc2cc(Cl)ccc2c1=O | -88.7% (active) |
| Clc1cccc(Cl)c1Cn1nnc(-c2cccs2)n1 | -162% (active) |
| Cc1cccc(C(=O)OC(C)CN2CCN(C)CC2)c1 (centres undefined) | -64.7% (active) |
| COc1ccc(Cc2n[nH]c(=S)n2NC(=O)Nc2ccc(C)cc2)cc1 | -75.9% (active) |
| O=C(N/N=C/c1ccc(Cl)c(Cl)c1)c1ccc2nc[nH]c2c1 | -191% (active) |
| COc1ccc(/C=C/C(=O)Nc2ccc(C34CC5CC(CC(O)(C5)C3)C4)cc2)cc1OC | 76.5% |
| O=C(CSc1ccccc1)Nc1ccc(C(=O)Nc2cccc(O)c2)cc1 | -104% (active) |
| Cc1cccc(NC(=O)c2ccc([N+](=O)[O-])o2)c1 | -159% (active) |
| Cc1ccc(-n2ncc3c2ncn2nc(-c4ccco4)nc32)c(C)c1 | -88.8% (active) |
| CNC(C)C#Cc1ccc2sc3cc(OC)c(OC)cc3c(=O)c2c1 (centres undefined) | -277% (active) |
| COc1cccc(-c2nnc(N(C)C(=O)c3ccno3)s2)c1 | -79.4% (active) |
| Cc1ccccc1NC(=O)CCOc1ccccc1 | -74.9% (active) |
| CSCCC(NC(=O)c1ccco1)C(=O)Nc1cc(C)ccn1 (centres undefined) | -130% (active) |
| Cc1ccc(OCC(=O)Nc2ccc(-c3nc4ncccc4o3)cc2)cc1 | -85.6% (active) |
| COc1cc(Cl)ccc1OCc1cc(C(=O)N2CC[C@@H]3CCCC[C@H]3C2)no1 | -69% (active) |
| S=C(Nc1cccc(Cl)c1)Nc1ccc2cn[nH]c2c1 | -89.3% (active) |
| Brc1ccc2nc(N3CCCC3)sc2c1 | -105% (active) |
| CCCCC(=O)Nc1ccc2c(c1)OCCO2 | -102% (active) |
| CC(=O)c1ccc(NC(=S)NC(=O)CC(C)C)cc1 | -98.8% (active) |
| Cc1nn(C)cc1CNC(=O)Nc1ccc(Cl)cc1 | -69.4% (active) |
| CCOC(=O)C1=C(CN2CCc3ccccc32)NC(=O)NC1c1ccc(Cl)cc1 (centres undefined) | 44.8% |
| Cc1ccc2nc(-c3ccncc3)cc(C(=O)Nc3ccc(OC(F)F)cc3)c2c1 | 67.6% |
| CN(Cc1ccccc1)C(=O)CSc1nc2ccccc2[nH]1 | -93.7% (active) |
| N#Cc1c(NC(=O)C2CCCO2)sc2c1CCCCC2 (centres undefined) | -161% (active) |
| Nc1cc(N)nc(SCc2cccc(F)c2)n1 | -147% (active) |
| COc1ccc(Nc2nnc(C)c3ccccc23)cc1 | -67.1% (active) |
| Cc1ccc(-c2nc(-c3ccncc3)no2)c(C)c1 | -108% (active) |

| Structure (SMILES) | activity score |
| --- | --- |
| CCCCCC(=O)Nc1ccc2oc(-c3ccncc3)nc2c1 | -80.2% (active) |
| O=C(c1nnc(-c2ccc(Cl)cc2)o1)C1CCCC1 | -86.2% (active) |
| Cc1ccc(NC(=O)c2oc3ccccc3c2C)c([N+](=O)[O-])c1 | -101% (active) |
| CCc1ccc2c(c1)C1(NN=C(c3ccccc3)S1)C(=O)N2 (centres undefined) | 71.7% |
| Cn1c(CN2CCOCC2)nc2cc(NC(=O)c3ccc(Cl)cc3)ccc21 | -163% (active) |
| CCOc1ccc(C2c3[nH]c4ccccc4c3CCN2Cc2cn(CC)nc2C)cc1 (centres undefined) | -101% (active) |
| O=S(=O)(c1ccc(F)cc1)n1ccc(-c2cnc(-c3ccccc3)s2)n1 | -138% (active) |
| Cc1ccc(Oc2cnn(-c3ccccc3)c(=O)c2Br)cc1 | -78.5% (active) |
| Cc1c(Cl)c([N+](=O)[O-])nn1Cc1ccc(C(=O)N/N=C\c2cc(Cl)ccc2O)o1 | 81.2% |
| COc1ccc(NC(=O)/C(Cl)=C(/Cl)S(=O)Cc2ccc(C)cc2)cn1 (centres undefined) | 106% |
| Cc1ccc(-c2csc(-c3c[nH]c4ccccc34)n2)cc1 | -164% (active) |
| COc1ccccc1N1CCN(/N=C/c2ccc(O)cc2O)CC1 | -147% (active) |
| O=C(Nc1ccccc1Cl)Nc1cccc2cccnc12 | -162% (active) |
| COc1ccc(Cc2nnc(N/N=C/c3ccccc3O)[nH]c2=O)cc1OC | 91.4% |
| CCN(CC)C(=O)c1sc2nc(-c3ccccc3)ccc2c1N | -178% (active) |
| O=C1c2ccccc2S(=O)(=O)c2cc(N3CCN(c4ccccn4)CC3)ccc21 | -68.6% (active) |
| O=C(Nc1ccc(Br)cn1)c1ccc([N+](=O)[O-])cc1Cl | -92.4% (active) |
| Cc1ccn2cc(-c3nonc3C)cc2c1 | -128% (active) |
| Cc1ccc(C(=O)Nc2ccc3c(c2)OCO3)cc1S(=O)(=O)N1CCCCC1 | -66.6% (active) |
| O=C(COc1ccccc1)Nc1nonc1NC(=O)COc1ccccc1 | -62.2% (active) |
| COc1ccc(NC(=O)CS(=O)(=O)c2ccccc2)cc1 | -62.5% (active) |
| O=C(CSCc1ccccc1)Nc1ccccc1 | -126% (active) |
| Cc1cc2c(C)nc(N/N=C/c3ccccc3)nc2o1 | -123% (active) |
| Brc1ccc2c(c1)[C@H]1OCC[C@H]1[C@@H](c1cccs1)N2 | 72.2% |
| CC1(C)C=Cc2c(ccc3c2OC[C@@H](c2ccc(O)cc2O)C3)O1 | -154% (active) |
| C(=N\Nc1ccc2ccccc2n1)/c1ccc2c(c1)OCO2 | 88.2% |
| O=C(c1cc(-c2ccc(Cl)cc2)on1)N1CCN(c2ccccc2)CC1 | -113% (active) |
